# Laboratory results from PubChem BioAssay.
# Inconclusive results are not listed. The list shows a part of the results. Active and inactive are the calls of the source.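 The calls were made as follows, unless noted: active = GFP response above 150% of the DMSO control; inconclusive = Fewer than 70 cells counted for a yeast strain; inactive = the rest.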
# Legend:
# [1] = rapamycin-like changes in RPL19A-GFP expression – cell-based, S. cerevisiae, multiplex flow cytometry, primary screen (AID 1862; in the data active = percent of DMSO control GFP below about 86%;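 also: lower values mimic rapamycin by blocking the RPL19A rise seen in DMSO cells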); details: S. cerevisiae RPL19A-GFP strain, flow cytometry fluorescence, 3 h; at 10 µM; stronger effect = lower value
# [2] = TOR pathway GLN3 branch reporter MEP2-GFP changes – S. cerevisiae, multiplex flow cytometry, primary screen (AID 1867;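 active = GFP response, as percent of the DMSO control, above the screen-wide mean plus 3 SD, about 139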;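 also: median GFP channel fluorescence of barcode-gated MEP2-GFP cells measured by flow cytometry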); details: S. cerevisiae MEP2-GFP strain, 3 h, at 10 µM, stronger effect = higher value, 100% means same as DMSO wells
# [3] = TOR pathway RTG branch CIT2 reporter changes – S. cerevisiae, GFP fusion, multiplex flow cytometry, primary screen (AID 1870;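 active = percent response above a set limit, the screen-wide mean plus 3 SD, cut at about 130% in these data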;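 also: barcoded CIT2-GFP strain pooled with four other GFP strains with rapamycin as positive control; median GFP fluorescence per well over plate mean of DMSO wells so 100% = DMSO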); details: S. cerevisiae CIT2-GFP expression, 3 h, at 10 µM, stronger effect = higher value
# [4] = TOR pathway LAP4-GFP level changes – S. cerevisiae, multiplex flow cytometry, primary screen (AID 1873;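 active = GFP signal, as percent of the solvent control, above the screen mean plus 3 SD, about 149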); details: S. cerevisiae LAP4-GFP expression, 3 h, at 10 µM, stronger effect = higher value
# [5] = yeast AGP1-GFP level changes, GLN3 branch – cell-based, multiplex flow cytometry, S. cerevisiae, primary screen (AID 1887;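 active = GFP signal above the screen-wide mean plus 3 SD, that is over about 124.5% of the solvent control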;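 also: AGP1-GFP fusion strain of S. cerevisiae within a five-strain barcoded multiplex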); details: 3 h, at 10 µM, stronger effect = higher value
# [6] = hit retest on RPL19A-GFP reporter strain – cell-based, S. cerevisiae, flow cytometry, cherry picks, mother/daughter gates, confirmation (AID 2270;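 active = GFP response below 50% of the DMSO control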); details: 3 h, at 10 µM, stronger effect = lower value, 100 = same GFP as DMSO wells
# [7] = yeast TOR pathway reporter LAP4-GFP change – cell-based, cherry picks, flow cytometry, mother/daughter gates, confirmation (AID 2271;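 active = GFP response above 150% of the DMSO control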;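 also: ratio of sample to DMSO plate mean so 100% equals DMSO level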); details: S. cerevisiae LAP4-GFP strain, 3 h, at 10 µM, stronger effect = higher value, 100 means same as DMSO control
# [8] = TOR pathway reporter MEP2-GFP, retest of hits – S. cerevisiae, flow cytometry GFP, cherry picks, confirmation (AID 2272);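 also: ratio of well signal to plate DMSO mean so 100% equals DMSO level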; details: S. cerevisiae MEP2-GFP strain, 3 h, at 10 µM, stronger effect = higher value
# [9] = TOR pathway CIT2 reporter hit retest – S. cerevisiae, GFP fusion, cherry picks, mother/daughter gates, confirmation (AID 2274;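 active = GFP response above 150% of the DMSO level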); details: S. cerevisiae CIT2-GFP strain, flow cytometry, 3 h, at 10 µM, stronger effect = higher value
# [10] = reduced mouse 2C T cell binding to pMHC/ICAM-1 vesicles – MLPCN validation set, flow cytometry, LFA-1/ICAM-1 modulator project, pilot screen (AID 2523;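 active = response below a set limit, under 55% cells CD8-positive and vesicle-bound, and CD8 cells' 90th-percentile brightness under 279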;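 as to vesicle binding response: mean PE anti-B7-1 fluorescence of CD8+ cells relative to row control; 100% = QL9-loaded vesicles with DMSO vehicle in the same plate row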); details: 2C mouse CD8+ T cells, at 7 µM, stronger effect = lower value; double positive events: measured here: CD8+/vesicle+ event percentage
# [11] = interference with biotin-avidin bead interaction – biochemical, flow cytometry, bead-based, counter-screen for RGS protein interaction modulators (AID 1783;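 active = inhibition above 50%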;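 also: median green fluorescence of gated singlet beads compared with DMSO control wells; 0% = DMSO wells and 100% = complete loss of bead fluorescence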); details: streptavidin beads, fluorescein-biotin binding; at 10 µM, stronger effect = higher value
# [12] = biological target: Guanine nucleotide-binding protein G(o) subunit alpha (Homo sapiens) (UniProt P09471); test: retest of RGS8-Galphao interaction hits – biochemical, multiplexed bead flow cytometry, single concentration, confirmation (AID 1836; in the data active = binding response below about 72% or above about 130%; inactive = in between;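 also: Galphao activated as GDP AlF4 complex before binding bead RGS8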); details: bead-based flow cytometry RGS8-Galphao binding, fluorescence; at 10 µM; actives lie on both sides
# [13] = biological target: Guanine nucleotide-binding protein G(o) subunit alpha (Homo sapiens) (UniProt P09471); test: retest of RGS7-Galphao interaction hits – biochemical, multiplexed bead flow cytometry, single concentration, confirmation (AID 1837; in the data active = response below about 75% or above about 130%; inactive = in between;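 also: fluorescent Galphao activated with GDP and aluminum fluoride binding bead-coupled RGS7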); details: bead-based flow cytometry RGS7-Galphao binding; at 10 µM; actives lie on both sides
# [14] = biological target: Regulator of G-protein signaling 16 (Homo sapiens) + Guanine nucleotide-binding protein G(o) subunit alpha (Homo sapiens) (UniProt O15492+P09471); test: RGS16 and Galphao interaction regulators – biochemical, single concentration, multiplexed bead flow cytometry, confirmation (AID 1838; in the data active = response below about 74% or above about 130%; inactive = in between;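 also: Galphao activated as the GDP aluminium fluoride complex binding bead-coupled RGS16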); details: bead-based flow cytometry, at 10 µM, actives lie on both sides
# [15] = biological target: Guanine nucleotide-binding protein G(o) subunit alpha (Homo sapiens) (UniProt P09471); test: RGS4 and Galphao interaction regulators – biochemical, single concentration, multiplexed bead flow cytometry, confirmation (AID 1840; in the data active = binding response below about 74% or above about 130%; inactive = in between); details: at 10 µM, actives lie on both sides
# [16] = biological target: Guanine nucleotide-binding protein G(o) subunit alpha (Homo sapiens) + Regulator of G-protein signaling 19 (Homo sapiens) (UniProt P09471+P49795); test: RGS19 interaction with Gαo, hit retest – biochemical, single point, multiplexed bead flow cytometry, confirmation (AID 1841; in the data active = response below about 50% or above about 160%; inactive = in between;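 also: 100% = no compound control and 0% = blank background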); details: bead-based flow cytometry RGS19-Galphao binding; at 10 µM; actives lie on both sides
# [17] = measured here: daughter cell gate
# [18] = measured here: mother cell gate
# [19] = measured here: daughter cell gate response
# [20] = measured here: mother cell gate response
# Chain of Guanine nucleotide-binding protein G(o) subunit alpha (Homo sapiens) (P09471 whole entry, looked up): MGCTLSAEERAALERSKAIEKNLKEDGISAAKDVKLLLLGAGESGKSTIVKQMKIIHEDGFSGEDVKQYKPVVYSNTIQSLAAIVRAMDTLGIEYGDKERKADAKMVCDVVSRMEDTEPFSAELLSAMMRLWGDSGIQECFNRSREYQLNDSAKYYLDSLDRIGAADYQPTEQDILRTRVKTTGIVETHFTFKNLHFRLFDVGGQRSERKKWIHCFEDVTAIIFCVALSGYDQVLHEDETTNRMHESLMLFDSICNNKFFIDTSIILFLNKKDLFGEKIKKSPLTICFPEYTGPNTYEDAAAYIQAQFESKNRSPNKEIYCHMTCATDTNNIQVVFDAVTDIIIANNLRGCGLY
# Chain of Guanine nucleotide-binding protein G(o) subunit alpha (Homo sapiens) + Regulator of G-protein signaling 19 (Homo sapiens) (P09471 whole entry, looked up): as above
# Chain of Guanine nucleotide-binding protein G(o) subunit alpha (Homo sapiens) + Regulator of G-protein signaling 19 (Homo sapiens) (P49795 whole entry, looked up): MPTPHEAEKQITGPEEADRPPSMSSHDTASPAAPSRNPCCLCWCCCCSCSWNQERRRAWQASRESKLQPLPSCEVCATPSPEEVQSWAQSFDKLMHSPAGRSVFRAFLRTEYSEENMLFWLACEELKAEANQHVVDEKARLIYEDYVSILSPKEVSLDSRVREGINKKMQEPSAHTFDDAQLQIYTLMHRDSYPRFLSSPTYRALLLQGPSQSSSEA
# Chain of Regulator of G-protein signaling 16 (Homo sapiens) + Guanine nucleotide-binding protein G(o) subunit alpha (Homo sapiens) (O15492 whole entry, looked up): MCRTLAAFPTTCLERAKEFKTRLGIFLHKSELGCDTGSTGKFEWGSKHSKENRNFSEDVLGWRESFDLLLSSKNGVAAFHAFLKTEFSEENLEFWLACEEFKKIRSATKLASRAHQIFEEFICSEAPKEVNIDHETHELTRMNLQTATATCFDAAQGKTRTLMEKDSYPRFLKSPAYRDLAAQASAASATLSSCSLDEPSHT
# Chain of Regulator of G-protein signaling 16 (Homo sapiens) + Guanine nucleotide-binding protein G(o) subunit alpha (Homo sapiens) (P09471 whole entry, looked up): as the sequence (P09471 whole entry, looked up) above
structure (smiles),measurement,setting,value
O=C(NCCN1CCN(c2ccccc2)CC1)c1cccc(Br)c1,percent of DMSO control GFP,[1],91.3% (inactive)
same,GFP response vs DMSO,[2],158% (active)
same,percent response of DMSO control,[3],107% (inactive)
same,GFP response vs DMSO,[4],88.6% (inactive)
same,"GFP response, % of DMSO",[5],91.5% (inactive)
same,GFP response vs DMSO,[6],97% (inactive)
same,GFP response vs DMSO,[6]; [17],98%
same,GFP response vs DMSO,[6]; [18],97.4%
same,GFP response relative to DMSO,[7],97.7% (inactive)
same,GFP response relative to DMSO,[7]; [19],101%
same,GFP response relative to DMSO,[7]; [20],96.5%
same,GFP response vs DMSO,[8],102% (inactive)
same,"GFP response, % of DMSO",[9],102% (inactive)
same,"GFP response, % of DMSO",[9]; [17],100%
same,"GFP response, % of DMSO",[9]; [18],101%
same,double positive events,[10],41.8%
same,vesicle binding response,[10],59.1% (active)
C1COC(NC(C2CC2)C2CC2)=N1,percent of DMSO control GFP,[1],89.3% (inactive)
same,GFP response vs DMSO,[2],148% (active)
same,percent response of DMSO control,[3],110% (inactive)
same,GFP response vs DMSO,[4],85.3% (inactive)
same,"GFP response, % of DMSO",[5],94.5% (inactive)
same,GFP response vs DMSO,[6],96% (inactive)
same,GFP response vs DMSO,[6]; [17],97.1%
same,GFP response vs DMSO,[6]; [18],97.6%
same,GFP response relative to DMSO,[7],95.4% (inactive)
same,GFP response relative to DMSO,[7]; [19],96%
same,GFP response relative to DMSO,[7]; [20],95.1%
same,GFP response vs DMSO,[8],96.2% (inactive)
same,"GFP response, % of DMSO",[9],98.3% (inactive)
same,"GFP response, % of DMSO",[9]; [17],101%
same,"GFP response, % of DMSO",[9]; [18],97.3%
same,double positive events,[10],64.4%
same,vesicle binding response,[10],227% (inactive)
COc1ccc(CCNC(=O)c2cc3sccc3n2C)cc1OC,inhibition,[11],0.7% (inactive)
same,binding response (% of control),[12],103% (inactive)
same,response (percent of control binding),[13],106% (inactive)
same,response (% of control binding),[14],103% (inactive)
same,binding response (% of control),[15],102% (inactive)
same,response (percent of control binding),[16],114% (inactive)
N#C/C(C(N)=O)=c1/ccc2c(c1)N1C3=C(CCCC3)CC3CCCCC31N=2 (stereo unspecified),percent of DMSO control GFP,[1],104% (inactive)
same,GFP response vs DMSO,[2],113% (inactive)
same,percent response of DMSO control,[3],94.5% (inactive)
same,GFP response vs DMSO,[4],170% (active)
same,"GFP response, % of DMSO",[5],105% (inactive)
same,GFP response vs DMSO,[6],92.7% (inactive)
same,GFP response vs DMSO,[6]; [17],88.8%
same,GFP response vs DMSO,[6]; [18],93.3%
same,GFP response relative to DMSO,[7],118% (inactive)
same,GFP response relative to DMSO,[7]; [19],115%
same,GFP response relative to DMSO,[7]; [20],123%
same,GFP response vs DMSO,[8],101% (inactive)
same,"GFP response, % of DMSO",[9],88.9% (inactive)
same,"GFP response, % of DMSO",[9]; [17],85.2%
same,"GFP response, % of DMSO",[9]; [18],89.3%
same,double positive events,[10],59.5%
same,vesicle binding response,[10],108% (inactive)
CC(=O)OCC(=O)[C@@]1(O)CC[C@H]2[C@@H]3CCC4=CC(=O)CC[C@]4(C)[C@H]3[C@@H](O)C[C@@]21C,percent of DMSO control GFP,[1],101% (inactive)
same,GFP response vs DMSO,[2],104% (inactive)
same,percent response of DMSO control,[3],96.6% (inactive)
same,GFP response vs DMSO,[4],97.3% (inactive)
same,"GFP response, % of DMSO",[5],103% (inactive)
same,GFP response vs DMSO,[6],95.8% (inactive)
same,GFP response vs DMSO,[6]; [17],97.1%
same,GFP response vs DMSO,[6]; [18],97.7%
same,GFP response relative to DMSO,[7],96.7% (inactive)
same,GFP response relative to DMSO,[7]; [19],99.2%
same,GFP response relative to DMSO,[7]; [20],95.1%
same,GFP response vs DMSO,[8],100% (inactive)
same,"GFP response, % of DMSO",[9],99.7% (inactive)
same,"GFP response, % of DMSO",[9]; [17],101%
same,"GFP response, % of DMSO",[9]; [18],98.5%
same,double positive events,[10],62.5%
same,vesicle binding response,[10],4910% (inactive)
COc1cc2c(cc1OC)C(c1ccccc1)=NCC2,percent of DMSO control GFP,[1],92.2% (inactive)
same,GFP response vs DMSO,[2],144% (active)
same,percent response of DMSO control,[3],103% (inactive)
same,GFP response vs DMSO,[4],84.2% (inactive)
same,"GFP response, % of DMSO",[5],97.7% (inactive)
same,GFP response vs DMSO,[6],98.2% (inactive)
same,GFP response vs DMSO,[6]; [17],97.6%
same,GFP response vs DMSO,[6]; [18],99.7%
same,GFP response relative to DMSO,[7],88.9% (inactive)
same,GFP response relative to DMSO,[7]; [19],88%
same,GFP response relative to DMSO,[7]; [20],87.6%
same,GFP response vs DMSO,[8],100% (inactive)
same,"GFP response, % of DMSO",[9],103% (inactive)
same,"GFP response, % of DMSO",[9]; [17],106%
same,"GFP response, % of DMSO",[9]; [18],102%
same,double positive events,[10],59.5%
same,vesicle binding response,[10],202% (inactive)
